The values that follow come from paper PMC4552634, “A New Set of Chemical Starting Points with Plasmodium falciparum Transmission-Blocking Potential for Antimalarial Drug Discovery” (PLoS ONE, 2015).

Hit rate of the full screen: of about 13,000 compounds, about 3,200 (25%) showed an effect of 50% or more. The list shows a part of the results.

The subject of the experiment is P. falciparum stage V gametocytes. Also on record: BacTiter-Glo ATP luminescence viability of purified stage V gametocytes in 384-well plates, per cent inhibition versus DMSO. The conditions noted are these: 48 h, 5 µM; inhibitor.
On to `COc1ccccc1NC(=O)Nc1cccc(-c2cccc(-c3nc4ccc(C(F)(F)F)cc4[nH]3)c2)c1` [TCMDC-133205], for which the “% Inhibition” value is reported as 10.02%.

Turning to `COc1cc2nc(N(C)C)nc(Nc3ccc4c(cnn4Cc4ccccc4)c3)c2cc1OC` [TCMDC-138082], the “% Inhibition” value was 11.6%. As for `CCOc1ccc2nc(C)cc(NN=Cc3cccnc3)c2c1` [TCMDC-142047], the “% Inhibition” value was 3.839%. As for `Nc1nccc2ccc(Oc3ccncc3)cc12` [TCMDC-136517], the “% Inhibition” value was determined as 51.03%. Consider `O=C(Nc1cccc(-c2cccc(-c3nc4ccc(F)cc4[nH]3)c2)c1)Nc1ccc(F)c(F)c1F` [TCMDC-133233], for which the “% Inhibition” value was -45%.

Regarding `CC(=O)Nc1ccccc1OCc1cc2cc(C(=O)N3CCC(N4C(=O)OCc5ccccc54)CC3)ccc2o1` [TCMDC-138453], the “% Inhibition” value amounted to 6.686%. To `O=C(Nc1ccc(-c2nc3ccccc3[nH]2)cc1)c1ccc(Cl)c([N+](=O)[O-])c1` [TCMDC-125730] belongs 2.294%; to `CC(=O)NCCCCC1NC2(C(=O)N(Cc3ccc(C(C)(C)C)cc3)c3ccccc32)C2C(=O)N(C3CCCCC3)C(=O)C12` (stereo not drawn) [TCMDC-139771], 5.053%. Turning to `O=C1c2ccccc2CCC1CCN1CC=C(c2c[nH]c3ccccc23)CC1` (stereo not drawn) [TCMDC-140685], the “% Inhibition” value is recorded as -66.61%. The result for `COc1ccc2ncc(F)c(CCN3CC[C@@H](CNCc4cc(C)c5c(c4)OCCO5)C3)c2n1` [TCMDC-136077] reads 34.91%; that for `CN1CCN(CCCN(Cc2cccc(-c3ccc(CNC4CCCC4)cc3)c2)C(=O)CCC2CCCC2)CC1` [TCMDC-140750], 98.64%.

For the compound `O=C(c1cccc(COc2ccc3c(c2)CCN(C2CCCC2)CC3)c1)N1CCN(c2ccncc2)CC1` [TCMDC-134128], the “% Inhibition” value is reported as 76.76%. Take `CN1CCN(CCCN(Cc2cccc(-c3ccc(CNC4CCCC4)cc3)c2)C(=O)/C=C/c2ccccc2)CC1` [TCMDC-140544]: the “% Inhibition” value was 99.25%.

Consider `Cc1ccc(-c2cnc(N)c3cc(-c4ccnc(N)n4)ccc23)cc1` [TCMDC-134544], for which the “% Inhibition” value is reported as 25.6%. In the case of `Cc1[nH]c(C)c(-c2ccc(CCc3ccc(N)cc3)cc2)c(=O)c1Cl` [TCMDC-135678], the “% Inhibition” value is reported as 70.67%. To `CCn1cc(-c2cc(C(=O)Nc3ccc(OC)cc3C)c3ccccc3n2)c(C)n1` [TCMDC-124457] belongs 71.47%. The result for `COc1c(C(=O)NC2CCN(Cc3ccccc3)C2)cnc2ccccc12` (centres unmarked) [TCMDC-138996] reads -11.57%. Consider `CC(C)(C)c1ccc(-c2nc3c(ccc4nc(N)nc(N)c43)[nH]2)cc1` [TCMDC-137984], for which the “% Inhibition” value is given as 112.2%. The result for `Cc1noc(C)c1-c1cccc(CNCc2cccc(-c3cccc(-c4nc5cc(F)ccc5[nH]4)c3)c2)c1.O=C(O)C(F)(F)F` [TCMDC-133064] reads -20.89%. The result for `CCN(CCCN1CCCCC1)c1cc(C)nc(Nc2ccc(C)cc2)n1` [TCMDC-132427] reads -21.39%; that for `N#CC(c1cccc(Cl)c1)c1ccc2c(C(F)(F)F)cc(C(F)(F)F)nc2n1` (centres unmarked) [TCMDC-125544], 14.86%; that for `CCOc1ccc2c(c1)OC(c1ccccc1)(C(F)(F)F)NC2=O` (stereo not drawn) [TCMDC-123632], 18.25%. In the case of `Oc1ccccc1CN1CCCC(COC(c2ccc(F)cc2)c2ccc(F)cc2)C1` (stereo not drawn) [TCMDC-136037], the “% Inhibition” value is 28.2%. `CN(C)CCCOc1ccc(CN2CC[C@H](NC(=O)c3ccc(Cl)c(Cl)c3)C2)c2ccccc12` [TCMDC-140267]: the “% Inhibition” value was 76.67%.

As to `S=C(NCCCCCN1CCC(c2c[nH]c3ccccc23)CC1)Nc1cc(Cl)cc(Cl)c1` [TCMDC-139171], the “% Inhibition” value is given as -46.2%. To `Cc1cc2ncn(-c3ccnc(N4CCN(CCCN5CCCC5)CC4)n3)c2cc1C` [TCMDC-136311] belongs 9.256%. To `CCC1CN(CCCn2c3ccccc3c3ccccc32)C(CC)CN1` (stereo not drawn) [TCMDC-138116] belongs 25.71%; to `C=CCc1cc(OC)ccc1OCCCOc1c(C)nc(N)nc1N` [TCMDC-131358], 1.5%. To `Cc1cccc2nc(-c3ccc(-c4ccc(NC(=O)NCc5cccc(F)c5)cc4)s3)[nH]c12` [TCMDC-133286] belongs 5.156%.

With `CC1(C)C(N(O)C(=O)Nc2ccc(Cl)c(Cl)c2)N(c2ccc(Cl)c(Cl)c2)C(=O)N1CCc1ccccc1` (stereo not drawn) [TCMDC-125555], the “% Inhibition” value is reported as -2.423%.

Consider `CC(=O)N(C)c1ccc(C(=O)Nc2cccc(-c3cccc(-c4nc5ccc(C(F)(F)F)cc5[nH]4)c3)c2)cc1` [TCMDC-136849], for which the “% Inhibition” value is listed as -19.52%. On to `Fc1ccc2[nH]c(-c3ccc(-c4ccc(CN5CCC(CCN6CCCCC6)CC5)cc4)cc3)nc2c1` [TCMDC-133924], for which the “% Inhibition” value is recorded as 105.4%. As for `Cc1cc(NCC(C)C)c2[nH]nc(-c3ccccc3)c2n1` [TCMDC-131557], the “% Inhibition” value was -38.79%.

As to `COc1ccc(CN2CCC(CNCc3cccc(-c4ccccc4)c3)CC2)cc1` [TCMDC-141349], the “% Inhibition” value is 97.96%. To `O=C1COC(c2ccccc2)(c2ccccc2)CN1CC1CCN(Cc2ccc(O)cc2Cl)C1` (centres unmarked) [TCMDC-136338] belongs 44.26%. Turning to `COc1cc(-c2nc3ccc(N4CCN(C)CC4)cc3[nH]2)cc(OC)c1OC` [TCMDC-124585], the “% Inhibition” value was -16.2%. The result for `COc1ccc2[nH]cc(C3CCN(CCC4CCN(C(=O)/C=C/c5ccc(Cl)c(Cl)c5)CC4)CC3)c2c1` [TCMDC-139658] reads -35.62%.

`COc1cccc2cc(C(=O)N[C@@H](CC(C)C)C(=O)N[C@H](/C=N/N(C)C(=O)OC(C)(C)C)CC(=O)OC(C)(C)C)oc12` [TCMDC-136092]: the “% Inhibition” value is given as 4.382%. To `COC(=O)c1cccc(CNCc2ccc(-c3ccc(-c4nc5ccccc5[nH]4)s3)cc2)c1.O=C(O)C(F)(F)F` [TCMDC-132945] belongs -1.704%; to `Cc1ccc(NC(=O)c2cccc(CN3CCCN(Cc4cccc(O)c4)CC3)c2)cc1C` [TCMDC-135979], 91.29%. To `OCCN1CCN(Cc2cccc(-c3cccc(-c4nc5ccc(F)cc5[nH]4)c3)c2)CC1` [TCMDC-133035] belongs -22.3%. In the case of `O=C(Cc1cnc[nH]1)Nc1cccc(-c2ccc(-c3nc4ccc(F)cc4[nH]3)cc2)c1` [TCMDC-136946], the “% Inhibition” value was 4.671%.

As for `CCN(CC)CCN(Cc1ccc(-c2ccc(Cl)cc2)cc1)C(=O)Cn1cc(CN(C)C)c(=O)nc1SCc1ccc(F)cc1` [TCMDC-140406], the “% Inhibition” value is listed as 107.7%. As for `Cc1nc(-c2cccc(NC(C)C(=O)Nc3cc(C(F)(F)F)ccc3N3CCOCC3)c2)cs1` (centres unmarked) [TCMDC-125304], the “% Inhibition” value was -35%. With `CC(CON1C(N)=NC(N)=NC1(C)C)Cc1ccc(Cl)cc1Cl` (centres unmarked) [TCMDC-131712], the “% Inhibition” value is recorded as 20.42%.

Turning to `CCNc1cc(C)nc(Nc2ccc(NC(=O)c3ccco3)cc2)n1` [TCMDC-124982], the “% Inhibition” value amounted to -6.858%. For the compound `COc1cccc(C(=O)C2CC2CN2CC=C(c3c[nH]c4ccc(OC)nc34)CC2)c1` (stereo not drawn) [TCMDC-136875], the “% Inhibition” value is listed as 11.19%. The result for `COc1c(CNCCCCCCNCc2c(OC)c(OC)c3ccccc3c2OC)c(OC)c2ccccc2c1OC` [TCMDC-137837] reads 111.1%. For `CN(c1ccc2c(c1)nc(NC(=O)C1(c3cc(F)ccc3F)CC1)n2C)c1ccnc(Nc2cccc(CS(C)(=O)=O)c2)n1` [TCMDC-141964], the “% Inhibition” value was -60.83%. For the compound `CCOC(=O)c1cn(CC)c2cc(N3CCCCC3)c(F)cc2c1=O` [TCMDC-124156], the “% Inhibition” value was determined as 35.74%.

Consider `O=C(Nc1ccnc(N2CCCN(Cc3cccc(O)c3)CC2)c1)c1ccc(F)cc1` [TCMDC-134961], for which the “% Inhibition” value is -9.577%.

Consider `CN(C)C(=O)c1ccc(CN(Cc2cccc(OC(C)(C)C)c2)Cc2ccc3c(c2)OCCO3)cc1` [TCMDC-136614], for which the “% Inhibition” value came out at 66.69%. To `O=C(/C=C/c1ccc(Cl)c(Cl)c1)N1CCC(CN2CCC(c3c[nH]c4cc5c(cc34)OCO5)CC2)CC1` [TCMDC-139838] belongs -10.77%; to `Cc1cccc2nc(-c3cccc(-c4ccc(C(=O)NCCc5ccc(O)c(=O)[nH]5)cc4)c3)[nH]c12` [TCMDC-132490], -25.23%; to `COc1ccc2nccc(NCC3(O)CCN(CCc4ccc5c(c4)OCCO5)CC3)c2n1` [TCMDC-141461], 34.43%. The result for `OC(CNCc1ccccc1)c1cc(OCc2ccccc2)cc(OCc2ccccc2)c1` (stereo not drawn) [TCMDC-132079] reads 44.54%; that for `CCCCCCCN(CCCCCCC)CCCC(=O)Nc1ccnc2ccc(OC)cc12.O=C(O)C(=O)O` [TCMDC-139843], -16.87%; that for `Cc1cc(NC(=O)c2ccc(S(=O)(=O)N(Cc3ccccc3)C(C)C)cc2)no1` [TCMDC-123547], -7.124%. `COc1cc(Nc2ncc3c(C)nc(-c4cccc(Nc5ccc(CN6CCS(=O)(=O)CC6)cc5)c4)n3n2)cc(OC)c1OC` [TCMDC-136003]: the “% Inhibition” value is given as 62.52%. The result for `Fc1ccc2[nH]c(-c3cccc(-c4ccc(CNCc5cnn(-c6ccccc6)n5)cc4)c3)nc2c1.O=C(O)C(F)(F)F` [TCMDC-132973] reads -12.58%; that for `Cc1sc(NC(=O)c2ccc([N+](=O)[O-])cc2Cl)c(C(N)=O)c1C` [TCMDC-125749], -6.756%; that for `CCCNC(=O)C1Cc2c([nH]c3cc(Br)ccc23)C2(CCN(CCc3ccccc3)CC2)N1` (centres unmarked) [TCMDC-141260], -73.32%. For the compound `FC(F)(F)c1ccc2c(NCCc3ccccc3)ccnc2c1` [TCMDC-138552], the “% Inhibition” value is -21.17%. For the compound `CC[C@H]1CN(Cc2cccc(O)c2)CC[C@H]1CCCc1ccnc2ccc(O)cc12` [TCMDC-140337], the “% Inhibition” value is on record as 3.253%.

With `COCCCNC(=O)c1ccc(O)c(-c2cc(Cl)cc(Cl)c2)c1` [TCMDC-140158], the “% Inhibition” value is listed as -17.86%.
